Bioassay records as filed in PubChem.
Shown are actives, neighbours in structure and some others; about 4.6% of the full set was active somewhere.
TRHR enhancer – TRH receptor (human) allosteric enhancement; P34981; TRHR cells, fluo-8 calcium fluorescence, EC20 TRH enhancement; enhancement, % at 2 µM; hit rate 0.66% among 360,000; AID 493056; in the data active = enhancement above about 30%; also: 0% is about no effect
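TRHR-expressing cells loaded with fluo-8 calcium dye were read kinetically (ex 480/em 530) during compound addition, then stimulated with an EC20 of TRH (10 nM final). Enhancement of the Gq-mediated intracellular calcium response was scored.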
D1 potentiator – potentiators of human D1 dopamine receptor | P21728 | HEK293 TREx D1 cells, calcium flux, dopamine EC20 potentiation | potentiation, % at 10 µM | hit rate 0.036% among 360,000 | AID 504651; in the data active = potentiation above about 30%; also: 0% is about no effect
Target sequence (P21728 whole entry, looked up): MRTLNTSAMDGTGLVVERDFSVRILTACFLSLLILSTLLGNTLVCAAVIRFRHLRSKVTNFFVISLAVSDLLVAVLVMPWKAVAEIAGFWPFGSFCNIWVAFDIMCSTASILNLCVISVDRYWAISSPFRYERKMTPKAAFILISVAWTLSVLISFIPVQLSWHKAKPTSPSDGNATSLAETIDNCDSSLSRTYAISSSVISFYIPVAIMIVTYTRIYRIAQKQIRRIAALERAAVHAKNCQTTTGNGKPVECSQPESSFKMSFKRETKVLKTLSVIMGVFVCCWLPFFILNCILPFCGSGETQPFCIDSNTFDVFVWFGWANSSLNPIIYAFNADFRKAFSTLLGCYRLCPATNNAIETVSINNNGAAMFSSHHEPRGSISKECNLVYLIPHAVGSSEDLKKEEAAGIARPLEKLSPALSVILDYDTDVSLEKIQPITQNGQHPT
D1 antag – blocks dopamine activation of the human D1 receptor | P21728 | HEK293 TREx D1 cells, calcium flux, dopamine EC80; active compounds read low | activity change, negative = inhibition, % at 10 µM | hit rate 3.2% among 360,000 | AID 504652; in the data active = activity change below about -30%; also: % is scaled to controls: 0 for no effect and ±100 for the full control effect
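After overnight tetracycline induction at 30 C, force-coupled D1 HEK293 cells took up a no-wash calcium dye at room temperature. Compounds were added and monitored 180 s, and the response to EC80 dopamine was then recorded.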
D1 ag – agonists of human D1 dopamine receptor | P21728 | HEK293 T-REx D1 cells, calcium flux, agonist mode | activation, % at 2 µM | hit rate 1% among 360,000; also: 0% is about no effect
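Agonism was scored from calcium flux recorded over 180 s (1 read/s) after pintool compound addition, following a 10-cycle baseline. Cells were inducible force-coupled HEK293 TREx D1, plated overnight at 30 C and loaded with no-wash calcium dye.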
TRHR ag – activates the human TRH receptor. P34981. TRHR cells, calcium flux fluo-8, FDSS agonist mode. activation, % at 2 µM. hit rate 0.18% among 360,000. AID 493084; also: 0% is about no effect
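Fluo-8-loaded TRHR cells; 10 s baseline, compound added, kinetic Ca2+ fluorescence read 1/s, agonist mode.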
* marks the source's active call; other numbers are inactive results; · = no result given. Rule as the data show it, unless noted: active = activation above about 30%; inactive = the rest.

SMILES	TRHR enhancer	D1 potentiator	D1 antag	D1 ag	TRHR ag
CC(CNC(=O)CN1C(=O)NC2(CCCCC2)C1=O)c1ccccc1 (stereo unspecified)	-4	-3	5	3	0
O=C(CCN1CCN(c2ccccc2)CC1)NNC(=O)Cc1ccc(Br)cc1	2	-9	-39*	1	0
CCCn1c(Oc2ccccc2)nc2c1c(=O)n(C)c(=O)n2C	8	-4	-39*	-1	0
CN(C(=O)Nc1cn(C)c(=O)c2ccccc12)c1ccccc1	-2	5	3	-1	2
Cc1ccc(CNC(=O)c2ccc(Cn3c(=O)c4ccccc4n(CC(=O)Nc4ccc(C)cc4)c3=O)cc2)cc1	6	2	6	33*	1
Cc1cc(OCC(=O)OCC(=O)N2CCc3ccccc3C2)ccc1Cl	-1	-8	-43*	13	0
Cc1nnc(SCc2cc(=O)[nH]c(Nc3nc(C)c4cc(C)c(C)cc4n3)n2)s1	1	-2	-73*	0	-1
CCc1ccc(-n2nc(C)c3c(C(=O)Nc4cc(C)ccc4C)cc(C)nc32)cc1	-4	-7	-2	2	0
CCOC(=O)N1CCN(CC(=O)Nc2sc(CC)cc2C(=O)c2ccc(OC)cc2)CC1	0	2	-31*	8	2
CN1\C(=C/C=C/C=C/C=[N+](C)C)C(C)(C)c2ccccc21	47*	6	-20	324*	142*
CCOc1ccc2nc(N3CCC(C(=O)NCCCN4CCOCC4)CC3)sc2c1	-2	1	4	1	0
CCOc1ccc(NC(=O)c2c(Nc3ccc(OC)cc3OC)sc(C(=O)c3ccc(Cl)cc3)c2N)cc1	5	-1	-25	49*	2
CC(O)CNCc1ccc(-c2ccccc2)cc1 (stereo unspecified)	-4	-3	1	13	1
CCCCCC(=O)Nc1ccc(N2CCN(CC)CC2)c(Cl)c1	-6	-12	-52*	3	1
COc1ccc(CCNC(=O)c2ccc3c(c2)CCN3S(=O)(=O)c2ccc(C)cc2)cc1OC	0	-1	-5	1	-1
COc1ccc(C2(CCN=Cc3ccc(N(C)C)cc3)CCOC(C)(C)C2)cc1 (stereo unspecified)	6	-2	-78*	2	-1
COc1cc(-c2nc3ncccn3c2Nc2ccc(C)cc2C)ccc1O	-3	0	-9	29	-1
CC1(C)CC(=O)c2cc(-c3nc(-c4ccc(Cl)cc4)cs3)c(=O)[nH]c2C1	4	0	3	2	1
CCOC(=O)C1CCCN(Cc2cc(=O)oc3cc(C)ccc23)C1 (stereo unspecified)	-8	-2	-41*	0	-1
CCOC(=O)C1=C(C)NC(C)=C(C(=O)OCC)C1C(=O)OCC(N)=O	-1	-6	1	-3	0
Cc1ccc(S(=O)(=O)Nc2ccccc2C(=O)Nc2nc(-c3ccc(F)cc3)cs2)cc1	9	-8	-65*	26	0
CC(C)(C)c1ccc(C(=O)N2CCCCC2CCN2CCCCC2)cc1 (stereo unspecified)	-1	-1	-1	6	1
Cc1csc(CN(C)C(=O)C2CCC(=O)N(CCCc3ccccc3)C2)n1 (stereo unspecified)	-2	0	-43*	6	0
CC(OC(=O)c1cc(Br)ccc1O)C(=O)NC1(C#N)CCCCC1 (stereo unspecified)	-1	-7	-13	36*	3
COc1cccc(NC(=O)CSc2nnc3[nH]c(=O)cc(-c4ccccc4)n23)c1	-5	-1	·	2	0
CC(C)(C)OC(=O)N1CCC(c2c(C(=O)NCc3ccco3)cnn2-c2ccccc2)CC1	5	1	-7	1	0
COc1ccc(OC)c(NC(=O)CN2C(=O)NC3(CCCc4ccccc43)C2=O)c1 (stereo unspecified)	-3	-1	2	-1	0
Cc1cc(SCC(=O)N/N=C/c2ccc(O)c(O)c2)c(C)cc1Br	-2	-5	-32*	2	1
O=C(c1ccc(S(=O)(=O)Nc2ccccc2)cc1)N1CCCC(C(F)(F)F)C1 (stereo unspecified)	0	-13	-5	51*	6
